{"source": "PubChem BioAssay AID488890", "about": "(Southern Research Specialized Biocontainment Screening …, 2010)", "note": "Screen size: about 320,000 compounds; about 1,300 (0.41%) were called active. Not shown: some 3% with an inconclusive outcome. No rule for the calls is given here. Only a sample is shown. Entries with a potency or affinity are not part of this list.", "data": [{"assay": "growth inhibition of non-replicating M. tuberculosis (AID 488890);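 also: plate controls were DMSO cells for no effect and high antibiotic wells for full effect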", "conditions": "Mycobacterium tuberculosis non-replicating, at 25 µM, stronger effect = higher value", "units": {"inhibition": "%"}, "values": [{"smiles": "Cc1ccc(S(=O)(=O)N2CCC(=O)N(CCOC(=O)NCc3ccccc3)CC2)cc1", "inhibition": 16.1}, {"smiles": "O=C(O)c1ccc(N2CC3CC(C2)c2cccc(=O)n2C3)c(NC(=S)Nc2ccc(Br)cc2)c1", "note": "(stereo not drawn)", "inhibition": 41.1}, {"smiles": "O=[N+]([O-])c1ccc(Nc2cccc(F)c2)nc1", "inhibition": 16.5}, {"smiles": "CC1=NN(C(=O)CCc2ccc3c(c2)OCO3)C(O)(C(F)(F)F)C1", "note": "(stereo not drawn)", "inhibition": -15.8}, {"smiles": "COc1ccc(CC(=O)N2N=C(C)CC2(O)C(F)(F)F)cc1", "note": "(stereo not drawn)", "inhibition": 72.4}, {"smiles": "O=C(c1ccco1)N1N=C(c2ccncc2)CC1(O)C(F)(F)F", "note": "(stereo not drawn)", "inhibition": -9.67}, {"smiles": "CC1=NN(C(=O)c2ccc(Cn3nc(C)cc3C)o2)C(O)(C(F)(F)F)C1", "note": "(stereo not drawn)", "inhibition": 24.9}, {"smiles": "CC1=NN(C(=O)c2cccnc2)C(O)(C(F)(F)F)C1", "note": "(stereo not drawn)", "inhibition": -26.1}, {"smiles": "CC1=NN(C(=O)CCc2ccccc2O)C(O)(C(F)(F)F)C1", "note": "(stereo not drawn)", "inhibition": 74.8}, {"smiles": "COc1ccc(OCC(=O)N2N=C(C)CC2(O)C(F)(F)F)cc1", "note": "(stereo not drawn)", "inhibition": 75.8}, {"smiles": "CC1=NN(C(=O)c2nn(C)cc2Br)C(O)(C(F)(F)F)C1", "note": "(stereo not drawn)", "inhibition": 8.53}, {"smiles": "COC(=O)c1ccccc1NC(=O)COC(=O)/C=C/c1cccs1", "inhibition": 18.2}, {"smiles": "CC(C)c1ccc(C(O)Cc2nc3ccccc3n2C)cc1", "note": "(stereo not drawn)", "inhibition": 41.1}, {"smiles": "OCCCc1nc2n(n1)C(c1cccs1)C=C(c1ccccc1)N2", "note": "(stereo not drawn)", "inhibition": 0.31}, {"smiles": "CCOC(=O)c1cc([N+](=O)[O-])sc1N", "inhibition": 5.99}, {"smiles": "CCn1c(C(=O)O)c(CC(=O)NC2CCCCCC2)c2ccccc21", "inhibition": 24.3}, {"smiles": "O=C(CSc1ncccn1)NC1CCCc2ccccc21", "note": "(stereo not drawn)", "inhibition": -8.14}, {"smiles": "CC1=NN(C(=O)Cn2nc([N+](=O)[O-])cc2C)C(O)(C(F)(F)F)C1", "note": "(stereo not drawn)", "inhibition": 32.3}, {"smiles": "COc1ccc(CC(=O)N2N=C(C)CC2(O)C(F)(F)F)cc1OC", "note": "(stereo not drawn)", "inhibition": 45.4}, {"smiles": "CC1=NN(C(=O)c2ccc(Cn3ccc([N+](=O)[O-])n3)cc2)C(O)(C(F)(F)F)C1", "note": "(stereo not drawn)", "inhibition": 75.5}, {"smiles": "CC1=NN(C(=O)c2cccc(Cn3nc(C)c([N+](=O)[O-])c3C)c2)C(O)(C(F)(F)F)C1", "note": "(stereo not drawn)", "inhibition": 76.4}, {"smiles": "CNC(=S)NNS(=O)(=O)c1ccc(OC)cc1OC", "inhibition": -11}, {"smiles": "COc1cccc(N2CCN(CC(=O)Nc3nnc(-c4ccccc4)s3)CC2)c1", "inhibition": 29.2}, {"smiles": "O=C(CN1CCN(c2ccccc2)CC1)Nc1nccs1", "inhibition": 5.49}, {"smiles": "C=CCn1c(=S)[nH]c2cc(C(=O)Nc3ccc(OC)c(OC)c3)ccc2c1=O", "inhibition": -8.59}, {"smiles": "O=C(NCCc1ccc(F)cc1)c1cc2ccccc2oc1=O", "inhibition": 47.5}, {"smiles": "COc1cccc2cc(C(=O)NCCc3c[nH]c4ccccc34)c(=O)oc12", "inhibition": 61}, {"smiles": "COC(=O)C1=CN(Cc2ccc(OC)cc2)C=C(C(=O)OC)C1c1cc(OC)c(OC)c(OC)c1", "inhibition": 8.79}, {"smiles": "CCCCn1c(=O)c(C(=O)Nc2ccc(C)cn2)c(O)c2ccccc21", "inhibition": 0.62}, {"smiles": "CCCCCn1c(=O)c(C(=O)Nc2ccccn2)c(O)c2ccccc21", "inhibition": 68.9}, {"smiles": "CCCCCn1c(=O)c(C(=O)Nc2cc(C)ccn2)c(O)c2ccccc21", "inhibition": 17.3}, {"smiles": "CCCCn1c(=O)c(C(=O)Nc2ccccn2)c(O)c2ccccc21", "inhibition": 27.8}, {"smiles": "COc1cccc(NC(=O)c2ccnc(N3CCC(C(=O)NCc4ccccc4OC)CC3)c2)c1", "inhibition": -4.35}, {"smiles": "CC(C)(C)C(=O)Nc1c2c(nn1-c1ccccc1)CSC2", "inhibition": 35}, {"smiles": "COc1ccc(OCC(=O)NNC(=O)c2cccnc2)cc1", "inhibition": 3.8}, {"smiles": "COc1cccc(N2CCN(C(=S)Nc3ccc(F)cc3)CC2)c1", "inhibition": -4.62}, {"smiles": "c1ccc(OCCn2c(-c3ccco3)nc3ccccc32)cc1", "inhibition": 74.4}, {"smiles": "c1coc(Cn2c(-c3ccco3)nc3ccccc32)c1", "inhibition": 6.77}, {"smiles": "C=CCSc1nnc2c(n1)OC(C)=Nc1ccc(Br)cc1-2", "inhibition": 5.66}, {"smiles": "Cc1cc(NC(=O)COC(=O)c2ccccc2S(=O)(=O)N(C)c2ccccc2)no1", "inhibition": 9.17}, {"smiles": "CS(=O)(=O)c1ccccc1-c1nnc(NC(=O)COc2ccc(Cl)cc2)o1", "inhibition": 21.8}, {"smiles": "Cc1ccc(C)c(-c2nnc(NC(=O)Cc3ccccc3)o2)c1", "inhibition": -18}, {"smiles": "O=C(COC(=O)Cc1ccccc1)Nc1nnc(-c2ccccc2)o1", "inhibition": 10.8}, {"smiles": "O=C(CCOc1ccccc1)Nc1nnc(-c2ccc3c(c2)OCCO3)o1", "inhibition": -7.7}, {"smiles": "O=C(Nc1nnc(-c2ccncc2)o1)c1ccccc1F", "inhibition": 21.3}, {"smiles": "CC1(C(=O)OCC(=O)Nc2ccccc2)CC1(Cl)Cl", "note": "(stereo not drawn)", "inhibition": 48.2}, {"smiles": "O=C(Nc1ccc2c(c1)CCC2)c1c(F)cccc1Cl", "inhibition": 1.55}, {"smiles": "O=C(COc1ccccc1)Nc1nnc(-c2ccco2)o1", "inhibition": 19.2}, {"smiles": "COc1ccccc1NC(=O)COC(=O)CCc1ccc(S(=O)(=O)N2CCOCC2)cc1", "inhibition": 5.51}, {"smiles": "CCCCN1CC(COc2ccccc2)OC1=O", "note": "(stereo not drawn)", "inhibition": 72.5}, {"smiles": "COc1ccc(Nc2oc(COc3cccc(C)c3)nc2C#N)cc1", "inhibition": 13.3}, {"smiles": "CCN(CC)S(=O)(=O)c1ccc(N2CCCC2)c(NC(=O)c2c(-c3ccccc3)noc2C)c1", "inhibition": 13.9}, {"smiles": "Cc1cccc(C(=O)NCC(=O)OCC(=O)NC2CCCCC2)c1", "inhibition": -3.75}, {"smiles": "O=C(NCc1ccncc1)C(=O)NCC1OCCN1S(=O)(=O)c1cc(F)ccc1F", "note": "(stereo not drawn)", "inhibition": 3.82}, {"smiles": "Cc1cccc2c(=O)c(C(=O)NCCCN3CCOCC3)c[nH]c12", "inhibition": 4.67}, {"smiles": "Cc1nnc(SCCn2c(N3CCCCC3)nc3c2c(=O)n(C)c(=O)n3C)s1", "inhibition": 7.29}, {"smiles": "O=C(Nc1ccc([N+](=O)[O-])cn1)c1ccc2c(c1)OCO2", "inhibition": -8.57}, {"smiles": "Cc1cnc(NC(=O)c2ccc3c(c2)OCCO3)s1", "inhibition": 12.1}, {"smiles": "Cc1ccc(C2(c3noc(CN4CCC(C(=O)N5CCOCC5)CC4)n3)CCCC2)cc1", "inhibition": 14.3}, {"smiles": "COC(=O)c1oc2ccc(Br)cc2c1NC(=O)CCCN1C(=O)c2ccccc2C1=O", "inhibition": -12.2}, {"smiles": "CC(=O)Oc1ccc(C(=O)Nc2cccc(C(=O)NC(C)(C)C)c2)cc1", "inhibition": 7.66}, {"smiles": "O=C(COc1ccc2c(-c3ccccc3)cc(=O)oc2c1)NCc1ccccn1", "inhibition": 7.24}, {"smiles": "Cc1nn(-c2ccccc2)c(C)c1CN", "inhibition": 6.26}, {"smiles": "CCOc1ccc(C(=O)Oc2ccc(NC(C)=O)cc2)cc1", "inhibition": 24.7}, {"smiles": "CC(=O)Nc1ccc(OC(=O)c2ccc(Cl)cc2)cc1", "inhibition": 52.1}, {"smiles": "Cc1ccc(N2CC(C(=O)Nc3nnc(SCCC4OCCO4)s3)CC2=O)cc1C", "note": "(stereo not drawn)", "inhibition": 27.4}, {"smiles": "CCN(CC(=O)NCc1ccc(F)cc1)C(=O)COc1ccc(C)c(C)c1", "inhibition": 28.3}, {"smiles": "COc1ccc(C(=O)O)cc1S(=O)(=O)NC(C)C", "inhibition": -0.91}, {"smiles": "Oc1ccc(Br)cc1-c1cc(-c2ccc(Cl)cc2)n[nH]1", "inhibition": 13.8}, {"smiles": "Oc1ccc(Br)cc1-c1cc(-c2ccccc2)n[nH]1", "inhibition": -5.74}, {"smiles": "C1=C(CCNCc2ccccc2)CCCC1", "inhibition": -4.9}, {"smiles": "O=C(NNC(=O)C1CC1c1ccccc1)c1ccccc1[N+](=O)[O-]", "note": "(stereo not drawn)", "inhibition": -10.3}, {"smiles": "O=C(NNC(=O)C1CC1c1ccccc1)c1cccc([N+](=O)[O-])c1", "note": "(stereo not drawn)", "inhibition": 3.57}, {"smiles": "O=C(O)c1ccccc1C(=O)NNc1ccc(Cl)cc1Cl", "inhibition": 10.7}, {"smiles": "Cc1cc(C(=O)N/N=C/c2ccc[nH]2)no1", "inhibition": 64.3}, {"smiles": "Cc1cc(C(=O)N/N=C/c2cccs2)no1", "inhibition": 33.9}, {"smiles": "NS(=O)(=O)c1ccc(NNC(=O)c2ccccc2C(=O)O)cc1", "inhibition": -12.1}, {"smiles": "O=C(NC(NNc1ccc([N+](=O)[O-])cc1)(C(F)(F)F)C(F)(F)F)c1ccccc1Cl", "inhibition": 6.68}, {"smiles": "O=C(NNc1ccc([N+](=O)[O-])cc1)c1ccco1", "inhibition": 69.6}, {"smiles": "CN(c1ccccc1)S(=O)(=O)c1ccc(NC(=S)NC(=O)C2CC2)cc1", "inhibition": -18.9}, {"smiles": "COc1cc(OC)cc(C(=O)N2CCC(C(=O)c3ccc(F)cc3)CC2)c1", "inhibition": 5.91}, {"smiles": "CC(C)[C@@H](C(=O)NC1CC1)N1C(=O)N2CCc3c([nH]c4ccccc34)[C@@]2(C)C1=O", "inhibition": 21}, {"smiles": "CC1CCC(NC(=O)CN2CCN(S(=O)(=O)c3cccs3)CC2)CC1", "note": "(stereo not drawn)", "inhibition": 1.37}, {"smiles": "Cc1nc2c(-c3ccc(F)cc3)c(C)nn2c(N2CCOCC2)c1C", "inhibition": 40.1}, {"smiles": "O=C(O)CSc1nnc(-c2ccc(Cl)cc2Cl)n1Cc1ccccc1", "inhibition": -8.24}, {"smiles": "O=C(NC1CCCCC1)C(c1cccs1)N(C(=O)C(F)(F)F)c1ccccc1", "note": "(stereo not drawn)", "inhibition": 14.2}, {"smiles": "Cc1cc(C(=O)NNc2ccc(F)cc2)no1", "inhibition": 57.1}, {"smiles": "Cc1cc(C(=O)NNC(=O)Nc2ccc(Cl)cc2)no1", "inhibition": -6.49}, {"smiles": "Cc1ccc(C)c(C(=O)CCC(=O)Nc2ccc(F)cc2)c1", "inhibition": 40}, {"smiles": "CC(C)OCC(O)CS(=O)(=O)Cc1ccccc1", "note": "(stereo not drawn)", "inhibition": -5.18}, {"smiles": "O=C(c1cccnc1)N1CCC(Oc2ccc(C(=O)N3CCCC(O)C3)cc2)CC1", "note": "(stereo not drawn)", "inhibition": -34.2}, {"smiles": "CSc1nc(Cl)cc(=O)[nH]1", "inhibition": 6.5}, {"smiles": "CSc1cc(C)[nH]c(=O)n1", "inhibition": -1.97}, {"smiles": "O=C(NCC(c1ccco1)N1CCc2ccccc21)c1ccccc1Br", "note": "(stereo not drawn)", "inhibition": 11.1}, {"smiles": "Cc1ccc(Cn2c(NS(=O)(=O)c3ccccc3)nc3ccccc32)cc1", "inhibition": -3.28}, {"smiles": "O=C(Nc1nc2ccccc2n1Cc1ccc(Cl)cc1)c1ccco1", "inhibition": -7.17}, {"smiles": "CC(=O)NCCCc1nc2ccccc2n1Cc1ccc(C)cc1", "inhibition": 1.78}, {"smiles": "CC(=O)NCCc1nc2ccccc2n1Cc1ccc(Cl)cc1", "inhibition": 0.72}, {"smiles": "CC(=O)Nc1ccc(-c2nc3cc(Cl)ccc3o2)cc1", "inhibition": 49.8}, {"smiles": "CC/C(=N\\NC(N)=O)c1c(O)[nH]c(=O)[nH]c1=O", "inhibition": -25.7}, {"smiles": "C/C(Cn1nnc([N+](=O)[O-])n1)=N\\NC(=O)c1ccc(O)cc1", "inhibition": 54.4}, {"smiles": "C/C(Cn1nnc([N+](=O)[O-])n1)=N\\NC(=O)c1ccc(C)cc1", "inhibition": 55.5}, {"smiles": "Cc1nc2c(sc3nc4c(cc32)COC(C)(C)C4)c(=O)n1Cc1ccccc1", "inhibition": 8.21}, {"smiles": "CCNC(=O)OCC12CC3CC(CC(C3)C1)C2", "inhibition": 77}, {"smiles": "CCCNC(=O)OCCC12CC3CC(CC(C3)C1)C2", "inhibition": 69.4}, {"smiles": "COc1ccc(Cl)c2sc(N(CCN(C)C)C(=O)CCS(=O)(=O)c3ccc(C)cc3)nc12", "inhibition": 26.4}, {"smiles": "O=C(NCC1CCCN(C(=O)c2cccnc2)C1)c1ccc(-c2ccccc2)cc1", "note": "(stereo not drawn)", "inhibition": -2.83}, {"smiles": "O=C(O)c1ccc(Nc2ncc([N+](=O)[O-])cc2[N+](=O)[O-])cc1", "inhibition": 5.68}, {"smiles": "O=[N+]([O-])c1ccc(Nc2ccc(Cl)cc2)nc1", "inhibition": 16.9}, {"smiles": "COc1ccc(CCNC(=O)c2ccc(S(=O)(=O)N(C)c3ccccc3)cc2)cc1OC", "inhibition": -1.9}, {"smiles": "O=C(CC1CCCC1)Nc1cc(C(F)(F)F)ccc1-n1cncn1", "inhibition": 12.3}, {"smiles": "c1ccc(Nc2ccccn2)nc1", "inhibition": 3.72}, {"smiles": "c1ccc(Nc2ccccc2Nc2ccccn2)nc1", "inhibition": 0.46}]}]}
